The panel holds about 83,000 compounds, 20% with a hit somewhere; the sample as a whole holds those more often.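 Percent growth is the endpoint: 0 to 100 indicates growth inhibition (40 means 60% inhibition), 0 means no net growth, and negative values indicate cell death.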 Unmarked numbers belong to inactive results. Activity calls are given as the source filed them.
Test system: HS 578T breast
Assay: NCI-60 one-dose screen, 48 h (100 = growth as untreated, 0 = no growth, -100 = all killed)
Settings: 10 µM unless noted
Description: Growth inhibition of the HS 578T human tumor cell line is measured as a screen for anti-cancer activity. Cells are grown in 96 well plates and exposed to the test compound for 48 hours. Compounds are tested at a single concentration, which is 10^-5 M for most compounds. The reported endpoint is percent growth (GI% or GIPRCNT), where numbers from 0 - 100% represent growth inhibition, and numbers from -100% - 0 represent cell death. For example, a value of 40 represents 60% growth inhibition. A value of 0 means no net growth occurred over the course of the experiment. A value of -40 indicates 40% of cells at the beginning of the experiment died by the end of the experiment. A value of -100 means all cells are dead at the end of the experiment.
NCI-60 Human Tumor Cell Lines Screen was performed using the standard one-dose NCI protocol, which is described in more detail at https://dtp.cancer.gov/discovery_development/nci-60/default.htm.
Compounds with GIPRCNT values below 10 were considered active. Activity score was based on GIPRCNT using the following formula: […]
Score is 0 for GIPRCNT values of 100 or above, 50 for GIPRCNT values of 0, and 100 for GIPRCNT values of -100.

SMILES	growth
N#CC1=C(N)OC2=C(C(=O)CCC2)C1c1ccco1 (stereo not given)	115%
COc1cc(-c2n[nH]nc2-c2ccc3c(c2)OCCO3)cc(OC)c1OC	12.7%
COc1ccc(C2NC3=C(CCCC3)C(C#N)(C#N)C2(C#N)C#N)cc1 (stereo not given)	98%
CCCC1OC(c2ccc(C(C)C)cc2)OCC1CC (stereo not given)	99.6%
COc1ccc(/C=C/C(=O)c2ccc(NC(=O)CN3CCN(c4cc5c(cc4F)c(=O)c(C(=O)O)cn5C4CC4)CC3)cc2)cc1	94.8%
COc1ccc(/C=C/C(=O)c2cc(OC)c(OC)c(OC)c2)cc1OCc1cn(Cc2ccc(F)cc2)nn1	82.6%
NC(N)=NC(N)=Nc1ccccc1-c1ccccc1	109%
O=C(CNc1c(Cl)cccc1Cl)Nc1ccc(-c2nc3ccccc3s2)cc1	87.2%
O=C(Nc1cc(C(F)(F)F)cc(C(F)(F)F)c1)Nc1ccc(OCc2nnc(-c3ccc(Cl)cc3)o2)c(F)c1	28.1%
COc1cc(C2CC(c3c(C)[n+]([O-])c4ccccc4[n+]3[O-])=NN2)cc(OC)c1OC (stereo not given)	103%
COc1ccc(NC(=S)/N=c2\oc3c(OC)cccc3cc2-c2cc3ccccc3[nH]2)cc1	36.4%
Cc1ccc(S(=O)(=O)NCCCNc2nccc(-c3c(-c4ccccc4)nc4sccn34)n2)cc1	74.9%
NC(=O)NNC(=O)c1ccccc1	108%
Cc1ccc2nc(SCn3nnc4ccccc4c3=O)[nH]c2c1	107%
O=C(Nc1cccc(Cl)c1)c1cc([N+](=O)[O-])ccc1O	41.9%
CCOC(=O)C1=C(C)NC(=O)NC1c1ccc(OCC(=O)N/N=C/c2ccc(Cl)cc2)cc1 (stereo not given)	86.6%
O=C1N=C(c2c(-c3[nH]c(=O)c4ccc(Br)cc4c3O)c(O)c3ccccc3c2O)C(=O)c2cc(Br)ccc21	-21.9% (active)
CCCn1c(=S)sc2c(Cl)nc(C)nc21	36.8%
CCOC(=O)c1cc(/C(=N\O)c2cc(OC)c(OC)c(OC)c2)n2c(C)cccc12	12.4%
O=C(NNC(=S)Nc1ccccc1)c1ccccn1	65.8%

SMILES	growth
O=C(Cc1n[nH]c(=O)c2ccccc12)OCc1c(Cl)cccc1Cl	103%
Cc1ccc2c(c1)ncn2-c1ncnc2c1CC(C)c1ccccc1N2C (stereo not given)	20.2%
O=C(CNc1ccc(Cl)cc1)Nc1ccc(-c2nc3ccccc3s2)cc1	84.1%
Cc1ccc(Cn2c(-c3nonc3N)nc3ccccc32)cc1	72.9%
O=[N+]([O-])c1c(S(=O)(=O)O)cc2cc(S(=O)(=O)O)ccc2c1[N+](=O)[O-]	98.7%
Cc1nn(-c2ccc(Cl)cc2)c(=O)n1CCOc1ccccc1Cl	90.3%
CCOC(=O)C1=C(CSC(=S)N(C2CCCCC2)C2CCCCC2)N(C)C(=O)NC1c1ccccc1 (stereo not given)	80.7%
O=c1oc2cc(OS(=O)(=O)c3ccc(F)cc3)ccc2c2c1CCCCC2	88%
COc1cc(CNC(=O)CSc2nc3ccccc3c(=O)n2Cc2cc(OC)c(OC)c(OC)c2)cc(OC)c1OC	110%
COc1cc(-c2nc(-c3nc4ccccc4[nH]3)cc3c2[nH]c2ccccc23)cc(OC)c1OC	55.8%
CCN(CC)CCSc1c2ccc(Cl)cc2nc2ccc(OC)cc12	108%
COc1ccc(/C=C/c2cc(N3CCOCC3)c3cc(F)c(F)cc3n2)cc1OC	74.7%
COc1ccc(/C=c2\sc3n(c2=O)C2C(NN=3)N(C)C(=O)N2C)cc1 (stereo not given)	8.08% (active)
COc1cc(OC)c(C(=O)/C=C/c2cccc(C#N)c2)c(OC)c1	17.6%
Clc1nc2ccccc2nc1CI	115%
Nc1c(C(=O)Nc2cccc(C(F)(F)F)c2)sc2nc3c(cc12)CCCCC3	16.6%
COc1ccc(/C=C/c2nc(N3CCOCC3)c3nc(Cl)c(Cl)cc3n2)cc1OC	113%
CCSc1nnc(NC(=O)Cc2ccc(Cl)cc2)s1	110%
Cc1ccc(S(=O)(=O)OC2COCOC2C(OS(=O)(=O)c2ccc(C)cc2)C2OCOCC2OS(=O)(=O)c2ccc(C)cc2)cc1 (stereo not given)	107%
O=C1c2ccccc2C(=O)c2c(N=Nc3sc(=O)[nH]c3S)cccc21	90.3%

Source: PubChem BioAssay (NCI)
